The supplement of paper PMC6555819

What was measured:
Test in all cases: PBM binding z-score (relative to random genomic background probes); higher = stronger binding; sequences stand for … in GC…GCGATTGACAGCGTAGAATGAAGG
[1] = tested on: RARb homodimer (NR concentration 270 nM)
In short: (§1)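 Ligand-free nuclear receptor dimers were applied to custom Agilent 4×180K protein-binding microarrays whose double-stranded probes carried direct-repeat seeds, single-nucleotide variants, half-site ablations and random human genomic background sequences in 34-nt variable regions. Incubation lasted 1 h. Binding z-scores were computed against the random background probes from regression-normalized fluorescence.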

[2] = tested on: RARg:RXRa (NR concentration 270 nM, RXRa partner concentration 90 nM)
In short: as §1

[3] = tested on: RARg homodimer (NR concentration 270 nM)
In short: as §1

[4] = tested on: RXRa DBDmut IVT, anti-RXR (DBD mutation: RXRa K156A/R161A, NR concentration 90 nM)
In short: as §1

[5] = tested on: RXRa homodimer (NR concentration 180 nM)
In short: as §1

[6] = tested on: THRa:RXRa (NR concentration 90 nM, RXRa partner concentration 90 nM)
In short: as §1

[7] = tested on: THRa homodimer (NR concentration 90 nM)
In short: as §1

[8] = tested on: VDR homodimer (NR concentration 270 nM)
In short: as §1

Sequence	PBM binding z-score [1]	PBM binding z-score [2]	PBM binding z-score [3]	PBM binding z-score [4]	PBM binding z-score [5]	PBM binding z-score [6]	PBM binding z-score [7]	PBM binding z-score [8]
CCAGACAGGTGAGAAGGTAACCCAGCCTCGATTA	0.888	0.695	0.557	-0.131	0.558	0.444	0.455	-0.253
TCTCCGAGGACACGAAGGTCAGAGCTTTCCAGAG	3.51	3.46	4.49	0.665	2.02	3.74	2.44	1.76
TAGCCTAGGTCATGGTCCAGTATACCACGCGAAC	3.04	3.96	4.28	0.681	3.51	3.39	1.75	0.777
GATACAGGGTCAAGGCCAGAGTTCGCGTATTGAT	4.11	5.64	5.19	2.9	6.18	3.64	1.21	4.76
ACTATTAGTTAAGACGAGGGCAACCGATAGGTTG	1.34	0.59	0.902	0.459	0.55	1.85	0.204	0.991
CAGCCTAGGTCAGGGCGAGTATAGGAGGAACGTT	2.44	3.08	3.72	0.0681	1.76	2.03	0.0582	-0.499
GCATATAGGTAATACTAGGTGAAAGTCCGATTGT	0.423	0.466	0.359	0.563	0.745	3.45	0.246	0.235
ACAGCCAGGTGAGTGAAGGTAACTCAGCTGGACG	-0.424	-0.155	-0.0105	-0.98	-0.177	1.46	-0.534	-0.751
GCTTGTAGATCAAGGTTAAGAGAGACTAAGCTAA	0.148	0.263	0.22	-0.00641	0.438	1.2	-0.0888	-0.335
GGAACGAGGGCAAAGTTGTTAGCATCTGTCGACG	1.15	1.47	1.48	2.61	1.11	1.12	-0.449	1.32
CCTGCTAGGTCTTGGTCAGCTAATCTACAGTATG	0.408	-0.194	-0.144	0.336	-0.394	-0.178	-0.108	-0.656
CCGACTGGGGCAACGTTACCATAACGCACAGCCA	-0.0419	0.137	0.521	-0.207	-0.126	-0.262	-0.261	-0.403
CAAACTAGGTCACGAAAGGTCAAAGACGAATGAC	5.96	7.75	8.37	2.55	8.19	5.15	2.72	3.52
CGCCCAAGGTCAATGCTAGGTCAGTGAAAGCATT	5.07	7.39	6.43	2.91	5.06	4.28	2.72	2.51
TCGAGTAGGTTAGGGTCATTCAGAATGGCGTCGA	3.05	3.8	2.8	2.11	4.66	3.83	2.62	3.97
CCTAGGTGGTCAGGAGGTCACACACCGGATATGA	4.34	5.44	4.63	0.00245	5.16	3.45	2.2	2.85
CGTCAAAGTTCAAGGTAACGTAACAGAAAGCAGC	3.92	5.25	5.88	4.03	4.58	3	1.32	3.12
GCAGACAGGTGAAACGCAGGTGACTCAGGGTGGC	0.561	1.85	0.482	-0.723	0.927	1.56	-0.166	-0.391
ATCGAAAGGGCGAAGGTGAGTATACCCACCCGAA	1.17	1.63	1.2	-0.634	1.59	0.3	-0.75	-0.263

Sequence	PBM binding z-score [1]	PBM binding z-score [2]	PBM binding z-score [3]	PBM binding z-score [4]	PBM binding z-score [5]	PBM binding z-score [6]	PBM binding z-score [7]	PBM binding z-score [8]
AGAACGAGCGCAATGAGTTGATAGCACGGGTGGC	-0.96	-0.134	-0.287	-0.213	-0.0749	-0.609	-1.01	0.00307
TAGCCTAGGTAATTCAGGGGCCAGTATAGAAAGC	0.306	0.386	-0.0521	-0.687	-0.137	0.54	-0.13	-0.354
CCTGGGAGGACAGAAGGTCAGAGCTGTCCGCTTT	3.38	3.49	3.63	-0.277	1.92	2.69	0.124	0.289
CGTCCACGGTCAAAGGTCAGTGAAGAGATGACGG	4.48	6.76	6.04	0.983	7.05	3.11	0.0529	0.561
CAAACTAGGGCACCGGAAGGTCAAAGTCCGCATG	4.51	5.51	4.44	0.724	3.84	3.25	0.924	1.45
CCTAGCAGGCCAATCTGGGTGACTCAAGGCTTGA	-0.195	-0.294	-0.326	-0.391	-0.592	2.16	-0.548	-0.648
ATCTCTAGGTAACCCAGTTCAGTGAATGCCGAAC	0.825	0.714	0.439	0.564	0.828	1.45	0.872	1.39
GCGACTGGGGCATCAGCAGGTTCCCATAACTTAA	0.194	-0.00118	-0.0802	-0.281	-0.0306	-0.0535	-0.272	-0.434
ATCTCTAGGTAAAGATAGATCAGTGAATGCAAAT	-0.493	0.264	0.561	-0.154	-0.137	0.0339	-0.214	-0.0693
CAAACTCGGTCACAGAGGTCAAAGTCCGTGCGTA	5.29	6.57	6.96	2.49	6.63	4.04	1.73	5.74
CCCCGGAGGACAACAGGAGGTCAGAGCTGCCAGA	3.5	3.66	3.24	-0.883	2.21	2.94	1.39	1.77
TGAATGAGGTTCTAAGATCAGGGAACGTTGCAAA	-0.907	-0.113	-0.275	-0.623	-0.155	-0.125	-0.86	-0.351
TCTAGTTGGTCAAACGTCACACACTCGAAATGCG	0.78	0.926	0.831	1.2	1.04	0.288	0.167	0.2
TCGAGTAGGTTACGAATGGGGCATTCAGCTTTCT	0.29	0.904	0.405	0.441	0.67	-0.0841	-1.13	-0.811
TCTATTAGTTGAAGGGCAACCGACGAGTCCGTTT	1.41	0.635	0.786	1.57	0.701	0.419	0.09	1.87
ATACCAAGGTGATCGAGAGGTCGTTGATACTAAC	1.77	2.91	1.06	0.829	1.71	2.59	0.902	1.98
ATTGAAAGGTCGTGAGGTGAGTATACAGAAAGGC	3.49	4.76	4.06	1.2	5.39	3.77	1.94	1.4
TCGAGTAGGTTAATCGGGGCATTCAGCCAACATA	0.592	0.49	0.334	0.443	0.518	1.99	-0.373	0.184
TCTTGTACATCAGCAGGTTAAGAAAGCTGGCCAA	0.266	0.217	-0.00852	0.924	0.606	0.455	-0.157	0.111

Sequence	PBM binding z-score [1]	PBM binding z-score [2]	PBM binding z-score [3]	PBM binding z-score [4]	PBM binding z-score [5]	PBM binding z-score [6]	PBM binding z-score [7]	PBM binding z-score [8]
CCGACTGGGGCAAAGGATACCATACTCAGTACGA	0.263	0.271	0.572	-0.0232	0.075	-0.155	-0.322	-0.406
TCTTGTAGATCAATAGAGATTAAGAAAGTGCGCT	-0.717	0.0195	0.0177	0.545	0.326	-0.317	-1.06	-0.336
CGTCAAAGTTCGAGGTAACGTAACAGAAAGCAGC	1.46	1.92	2.31	2.39	1.64	2.1	0.898	1.2
ATACCAAGGTGATCGTGAGGTCGTTGAAACTAAC	2.04	2.53	1.34	0.72	1.98	3.84	3.02	3.25
ATCGAAAGGTCGAGGTCAGTATAGAGAAAGGGAA	4.73	5.69	6.16	2.01	5.46	3.84	1.93	2.73
GCTTACGCGTCAAAGGTTATAGCATGAATAGAAT	0.965	1.43	0.64	0.189	3.35	1.65	-0.774	-0.203
CGGCCAAGGTCAGCAGGTCAGTGAAAGCGACGTG	5.01	6.21	6.95	2.22	5.05	3.85	1.94	1.09
CGAACTAGGTCAGAACAGGACAGTGGAGGATGAT	2.31	2.47	3.32	0.671	1.4	3.33	0.46	0.198
TCTTGTAGATGAGCAGGTTAAGAAAGCTGGCCAA	-0.681	-0.327	-0.525	-0.188	0.00792	-0.277	-0.72	-0.433
CGAACGAGGGCATGAGTTAATAGCAAATGCCGAT	0.53	1.2	1.61	2.14	0.895	1.13	-0.42	1.02
GCGACTGGGGTATCAGCAGGTTACCATAACTTAA	0.852	0.223	-0.199	-0.351	0.229	1.82	-0.0503	-0.333
AGAATGAGGCTATTAAGATCAGGGAATTGCGGTC	-0.0206	-0.0314	0.143	0.0802	0.257	0.48	-0.292	-0.448
CCGACTGTGGCATAAGGTTACCATAAGCCAGCCC	1.24	0.6	0.353	0.486	0.923	2.37	1.7	-0.189
TCATATAGGTAAAAGGTGGAAGTCGGTGTGGTAA	0.589	0.466	-0.0176	1.55	1.54	0.305	0.294	0.281
GCTGCTAGGTCAGGTTGGTCAGCTGACGGGTACG	2.62	2.79	3.56	0.752	1.09	1.81	0.492	0.505
CCTATTAGTTGACCATTAGGGCAACCGAAGCTCG	1.68	0.667	0.891	0.456	0.374	0.945	0.78	0.844
TCGAGTAGGTTACCAATGGGGCATTCCGCTTTCT	0.449	0.942	0.197	0.173	0.226	-0.155	-0.631	-0.741
CAAACTAGGTCAAAGGTCATAGTCGAGCCAACCA	5.28	8.65	6.91	2.92	10.3	4.84	1.91	3.55
